Source: PubChem BioAssay
SW480 rerep = A quantitative high throughput screen for small molecules that induce DNA re-replication in SW480 colon adenocarcinoma cells. Potency, µM (series often up to 46.1 µM), actives largely listed as activators. 1.8% of 340,000 active. SW480 DNA re-replication, Hoechst DNA content imaging, 48 h; also: nearly all actives have a fitted effect of over 55% in size
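SW480 cells exposed to compounds for 48 hr at 37 C, 5% CO2, then Hoechst-stained 40 min. Nuclear DNA content imaged by fluorescence scanning (405 nm excitation, 500-530 nm emission); re-replication scored as increased high-intensity nuclei.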
KB-3-1 cytotox = qHTS assay for MDR1-selective chemotherapeutics: Primary screen using the parental adenocarcinoma cell KB-3-1; Potency, µM (highest dose often 46.1 µM), usual class: cytotoxic; 1.4% of 400,000 active; KB-3-1 viability, CellTiter-Glo ATP luminescence, 72 h; AID 1347075, 2019; also: nearly all actives have a fitted effect of over 60% in size
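Screening of KB-3-1 cells (DMEM, 10% FBS, phenol-red free) ran from lowest to highest compound concentration; after 72 h at 37 °C viability was read luminescently and curves fitted.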
PINK1 expr mod = A Quantitative High throughput Screen to Identify Chemical Modulators of PINK1 Expression; PINK1 immunofluorescence, high-content cytometry, 24 h; Potency, µM (highest dose often 76.6 µM), usual class: activators; 0.2% of 410,000 active; AID 624263, 2012; active = well fitted activation curve with a large enough effect; inconclusive = small, poorly fitted or top-dose-only effect; cell line not stated here; also: nearly all actives have a fitted effect of over 65% in size
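Fluorescence from anti-PINK1 antibody, together with nuclear and cell stains, was scanned on a laser-scanning cytometer. Before staining, stable-line cells were incubated 24 hours with compounds at 5 concentrations; primary antibody 12 h at 10 degrees C.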
KB-V1 cytotox = qHTS assay for MDR1-selective chemotherapeutics: Primary screen using the drug-selected MDR subline cells KB-V1; 3.4% of 400,000 active; KB-V1 MDR cells viability, CellTiter-Glo, 72 h; AID 1347076, 2019; Potency, µM (doses to about 46.1 µM), actives largely listed as cytotoxic; also: nearly all actives have a fitted effect of over 60% in size
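In this primary screen, KB-V1 cells overexpressing P-gp are incubated with library compounds (lowest to highest concentration) for 72 h at 37 degrees C before a luminescent ATP viability read.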
MCF10A rereplic = A quantitative high throughput screen for small molecules that induce DNA re-replication in MCF 10a normal breast cells; MCF 10A DNA re-replication, Hoechst nuclear intensity, 48 h; Potency, µM (series often up to 46.1 µM), actives largely listed as activators; 2.9% of 350,000 active; also: nearly all actives have a fitted effect of over 50% in size
Large screens that a line does not name were inactive; ! = not active in a repeat. This is a sample that favours compounds with a hit; in the whole collection about 6.7% have one here. Unless noted, calls follow the shape of the dose curve; as a rule, active = well fitted curve in the direction sought with a large enough effect; inconclusive = small, poorly fitted or top-dose-only effect, or another doubt; inactive = no such curve, though single readings can be large; an effect the other way counts as inactive or inconclusive.

CC[C@@H]1[C@@H]2C[C@H]3[C@H]4N(C)c5ccccc5[C@@]45C[C@@H]([C@@H]2[C@@H]5O)N3[C@H]1O	none (no result: KB-3-1 cytotox, PINK1 expr mod, KB-V1 cytotox)
C=C1C(=O)OC2CC3(C)OC3CCC(C)=CC(OC(C)=O)C12 (stereo unspecified)	KB-3-1 cytotox inconclusive, MCF10A rereplic 5.2µM
COc1cc2c(cc1OC)-c1c(OC)c(OC)c(OC)c3ccnc(c13)C2=O	SW480 rerep 8.2µM, KB-V1 cytotox inconclusive, MCF10A rereplic inconclusive
CCOC(=O)CN1C(=O)N[C@@H](c2cccc(C(F)(F)F)c2)C(C(C)=O)=C1C	MCF10A rereplic inconclusive
CCC(C)NC(=O)c1c(N)n(Cc2ccc3c(c2)OCO3)c2nc3ccccc3nc12 (stereo unspecified)	SW480 rerep inconclusive, KB-3-1 cytotox inconclusive, KB-V1 cytotox inconclusive, MCF10A rereplic inconclusive
CNCCCc1ccccc1	KB-3-1 cytotox 23.1µM, MCF10A rereplic inconclusive
O=C(Nc1ccc(Oc2ccc(Cl)cc2)c(Cl)c1)c1cc(I)cc(I)c1O	KB-3-1 cytotox inconclusive, KB-V1 cytotox inconclusive, MCF10A rereplic inconclusive
CCC(=Nc1cc(OC)ccc1OC)c1c(O)[nH]c(=O)[nH]c1=O	KB-3-1 cytotox 5.8µM, KB-V1 cytotox 2.6µM
C=CCCC[C@@H]1OC(=O)CNC(=O)C([C@@H](C)CC)NC(=O)[C@@H]2CCCN2C(=O)C([C@@H](C)CC)OC(=O)[C@H](Cc2ccccc2)N(C)C(=O)[C@H](C(C)C)NC(=O)C1(C)C (stereo partly specified)	KB-3-1 cytotox inconclusive (no result: SW480 rerep, MCF10A rereplic)
Clc1ccc2c(c1)C(c1ccccc1)=NCc1nncn1-2	none (no result: KB-3-1 cytotox, PINK1 expr mod, KB-V1 cytotox)
c1ccc(/N=C2\N=C(Nc3ccccn3)c3ccccc32)nc1	SW480 rerep inconclusive, KB-V1 cytotox 2.91µM
CCCCN=C[C@]12CCC(O)CC1(O)CCC1[C@@H]2CC[C@]2(C)[C@H](C3C=CC(=O)O3)CCC12O (stereo partly specified)	SW480 rerep 2.31µM, KB-3-1 cytotox 0.231µM, KB-V1 cytotox 0.517µM, MCF10A rereplic inconclusive
O=C(Nc1ccc2c(c1)OCCO2)c1cccn(Cc2cccc([N+](=O)[O-])c2)c1=O	none (no result: SW480 rerep, MCF10A rereplic)
CC1CC2(C)C(CCC3C2CCC2(C)C(OP(=O)(N4CC4)N4CC4)CCC32)CC1=O (stereo unspecified)	MCF10A rereplic 13µM
O=c1c2ccccc2nc(/C=C/c2ccc([N+](=O)[O-])o2)n1-c1ccc(O)cc1	SW480 rerep 4.6µM, KB-3-1 cytotox inconclusive, PINK1 expr mod 40µM, KB-V1 cytotox inconclusive, MCF10A rereplic inconclusive
CCOC(=O)c1cccc(-[n+]2c(-c3ccccc3)cc(-c3ccccc3)cc2-c2ccccc2)c1	SW480 rerep inconclusive, KB-3-1 cytotox inconclusive, PINK1 expr mod 25.1µM
Cc1ccc(-c2cc(-c3ccc(C)cc3)[n+](-c3ccccc3)c(-c3ccc(C)cc3)c2)cc1	SW480 rerep inconclusive, KB-3-1 cytotox 5.8µM, MCF10A rereplic inconclusive
CC(C)CC(NC(=O)CCCNC(=O)CCC(=O)OC1O[C@H]2OC3(C)CC[C@H]4[C@H](C)CCC(C1C)C24OO3)C(=O)O (stereo partly specified)	SW480 rerep 8.2µM, KB-3-1 cytotox 7.3µM, KB-V1 cytotox inconclusive
C[C@]12CC[C@@H](O)CC1=CCC1C2CC[C@]2(C)C(=O)[C@H](F)CC12 (stereo partly specified)	none
Cc1ccc2c(CN3CC=C(c4ccccc4)CC3)cc(=O)oc2c1C	none
C[C@H]1C[C@@H](C)C(=O)[C@@H]([C@H](O)CC2CC(=O)NC(=O)C2)C1	SW480 rerep inconclusive, KB-3-1 cytotox 3.3µM, KB-V1 cytotox inconclusive, MCF10A rereplic 4.6µM
Cc1cc(C(=O)OCC(=O)Nc2ccccc2F)c(C)n1C1CC1	none
CCC(C)NC(=O)c1c(N)n(CC2CCCO2)c2nc3ccccc3nc12 (stereo unspecified)	SW480 rerep 18.4µM, KB-V1 cytotox inconclusive, MCF10A rereplic inconclusive
CC1C(OC(=O)CCC(=O)NC(C)(C)CO)O[C@H]2OC3(C)CC[C@H]4[C@H](C)CCC1C24OO3 (stereo partly specified)	SW480 rerep inconclusive, KB-3-1 cytotox 10µM, KB-V1 cytotox 13µM
CC12CCC3C(CCC4(O)CC(O)CCC34C=O)C1(O)CCC2C1=CC(=O)OC1 (stereo unspecified)	SW480 rerep inconclusive, KB-3-1 cytotox 1.3µM, KB-V1 cytotox inconclusive, MCF10A rereplic inconclusive
Cc1nnc(NC(=O)c2cccn(Cc3cccc([N+](=O)[O-])c3)c2=O)s1	none (no result: SW480 rerep, MCF10A rereplic)
C[C@]12CCC3C(CCC4=CC(O)CC[C@@]43/C=N/O)C1(O)CCC2C1=CC(=O)OC1 (stereo partly specified)	SW480 rerep 3.66µM, KB-3-1 cytotox 0.291µM, KB-V1 cytotox 0.651µM, MCF10A rereplic inconclusive
Nc1nc(F)nc2c1ncn2[C@@H]1O[C@H](CO)[C@@H](O)[C@@H]1O	KB-3-1 cytotox 0.651µM, KB-V1 cytotox 0.651µM
C[C@H](N)Cc1ccccc1	none (no result: KB-3-1 cytotox, PINK1 expr mod, KB-V1 cytotox)
C[C@H]1CCCC=CC2C[C@H](O)C[C@@H]2[C@H](O)C=CC(=O)O1 (stereo partly specified)	KB-3-1 cytotox 0.0073µM, KB-V1 cytotox 0.018µM (no result: SW480 rerep, MCF10A rereplic)
Cn1nc(-c2ccc(OCC(=O)N3CCN(Cc4ccccc4)CC3)cc2)c2ccccc2c1=O	KB-3-1 cytotox 5.8µM!, KB-V1 cytotox 0.65µM!
CN(C)c1ccc(-[n+]2c(-c3ccccc3)cc(-c3ccccc3)cc2-c2ccccc2)cc1	SW480 rerep inconclusive, KB-3-1 cytotox 0.651µM, PINK1 expr mod inconclusive, KB-V1 cytotox 20.6µM, MCF10A rereplic inconclusive
O=C(COc1ccc(S(=O)(=O)N2CCOCC2)cc1)N1CCN(Cc2ccc3c(c2)OCO3)CC1	KB-V1 cytotox 16µM
CC12CCC3C(CCC4(O)CC(O)CCC34C=NO)C1(O)CCC2C1=COC(=O)C1 (stereo unspecified)	SW480 rerep 1.64µM, KB-3-1 cytotox 0.366µM, KB-V1 cytotox inconclusive, MCF10A rereplic inconclusive
CC(=O)O[C@@H]1/C=C/[C@](C)(O)C[C@@H](C)C/C=C/[C@H]2[C@H](O)[C@@](C)(O)[C@@H](C)[C@H]3[C@H](Cc4ccccc4)NC(=O)[C@@]312	none
O=C(c1ccc2c(c1)OCO2)N1CCC2(CC1)OCCO2	none
CCOC(=O)c1ccc(-[n+]2c(-c3ccccc3)cc(-c3ccccc3)cc2-c2ccccc2)cc1	SW480 rerep inconclusive, PINK1 expr mod inconclusive, MCF10A rereplic inconclusive
CSc1cc(-c2ccccc2)n(Cc2c(Cl)cccc2Cl)c(=O)c1C#N	KB-3-1 cytotox 3.3µM, KB-V1 cytotox inconclusive, MCF10A rereplic inconclusive
CC(C)CN1CC[C@@]2(CCCN(C(=O)Oc3ccccc3)C2)C1	none (no result: SW480 rerep, KB-3-1 cytotox, KB-V1 cytotox, MCF10A rereplic)
O=C(O)c1nn(Cc2ccc(Cl)c(Cl)c2)c2ccccc12	none (no result: SW480 rerep, KB-3-1 cytotox, KB-V1 cytotox, MCF10A rereplic)
C[C@H](CO)N1C[C@H](C)[C@H](CN(C)S(=O)(=O)c2ccccc2)Oc2ccc(NC(=O)NC3CCCCC3)cc2CC1=O	MCF10A rereplic inconclusive
C=C(C)[C@@H]1CC[C@]2(C(=O)O)CC[C@]3(C)C(CCC4[C@@]5(C)CC[C@H](O)C(C)(C)C5CC[C@]43C)C12 (stereo partly specified)	SW480 rerep inconclusive, KB-3-1 cytotox inconclusive, MCF10A rereplic inconclusive
CSc1ccc(Cl)c(C(=O)OCC(=O)N2CCN(C(=O)c3ccco3)CC2)c1	SW480 rerep inconclusive, KB-V1 cytotox inconclusive
CC12CCC3C(CC=C4CC(O)CCC43C)C1C/C(=C\c1cccc(F)c1)C2=O (stereo unspecified)	MCF10A rereplic 5.8µM
CCC(=Nc1ccc(OC)cc1OC)c1c(O)[nH]c(=O)[nH]c1=O	KB-3-1 cytotox inconclusive, KB-V1 cytotox 10µM, MCF10A rereplic inconclusive
Cc1cccc(-n2c(/C=C/c3ccccc3O)nc3ccccc3c2=O)c1	none (no result: SW480 rerep, KB-3-1 cytotox, KB-V1 cytotox, MCF10A rereplic)
CC(=O)OCC12CC(OC(=O)CC(C)C)C(C)=CC1OC1C(O)C(OC(C)=O)C2(C)C12CO2 (stereo unspecified)	SW480 rerep inconclusive, KB-3-1 cytotox 0.0092µM, KB-V1 cytotox inconclusive, MCF10A rereplic inconclusive
O=C(CN1CCOCC1)c1cccc([N+](=O)[O-])c1	KB-3-1 cytotox inconclusive (no result: SW480 rerep, MCF10A rereplic)
